From PubChem
In the library only some 3.3% were active in any assay of this set; here they are far more common.
Calb FLC – C. albicans growth modulation with fluconazole; growth inhibition, % (test concentration not listed); 0.57% of 300,000 active; AID 1979; C. albicans CaCi-2 (fluconazole-resistant clinical isolate) + fluconazole, Alamar Blue growth, 48 h;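 active means growth inhibition above about 58% in most replicates, limit read from the data, passing the limit was not always enough; inconclusive means exactly half the replicates above a set limit; inactive means most replicates below a set limit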;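 further: all wells also contain fluconazole at 8 µg/ml as a sub-toxic cotreatment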
Cl transport mod – KCC2 (human) Cl- transport modulation; KCC2 cells, thallium flux FluoZin-2 fluorescence; B-score of Tl+ flux slope (higher = more flux/activation; lower = inhibition) at 10 µM; 2.2% of 190,000 active; AID 1456;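 active means thallium flux slope and its plate-corrected score both differing from the plate sample mean at a set confidence after two filtering rounds, in either direction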;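 further: slope of fluorescence scaled to starting intensity during 10 to 20 s after thallium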
PHOSPHO1 block – blocks human PHOSPHO1 phosphatase activity | Q8TCT1 | recombinant PHOSPHO1, absorbance phosphatase assay | inhibition, % at 13.3 µM | 1.1% of 290,000 active | AID 1565; in the data active means inhibition above about 60%
Target sequence (Q8TCT1 whole entry, looked up): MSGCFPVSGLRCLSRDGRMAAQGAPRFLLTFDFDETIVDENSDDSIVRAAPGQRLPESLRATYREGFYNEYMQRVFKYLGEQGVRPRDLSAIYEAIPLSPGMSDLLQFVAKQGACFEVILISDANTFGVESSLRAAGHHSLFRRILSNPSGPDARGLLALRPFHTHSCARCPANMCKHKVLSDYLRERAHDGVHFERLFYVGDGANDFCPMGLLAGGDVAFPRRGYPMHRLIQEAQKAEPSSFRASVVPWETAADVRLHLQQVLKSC
Cardio protect – modulators protecting cardiomyocytes from myocardial damage | H9c2 cardiomyocytes, H2O2 injury protection, ATPLite, 2 h | protection from H2O2 cell death, % at 20 µM | 0.63% of 360,000 active | AID 588492;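 active means compounds giving at least 50% protection of heart cells from peroxide-induced death in the single-dose screen, raw or plate-pattern-corrected value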
Efflux pump inh – blocks antifungal efflux pumps in multiplex yeast assay; S. cerevisiae Candida pump triplex, Nile Red efflux; inhibition, % at 10 µM; 0.44% of 330,000 active;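 active means plate passing quality check with inhibition over a set limit, or well fluorescence over plate mean plus 4 SD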;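 further: Nile Red retained in pooled yeast measured as flow cytometry median fluorescence; higher means more Nile Red kept so more efflux inhibition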
A number is an active result; 0 = inactive; ? = inconclusive; - = not tested or not shown.

SMILES	Calb FLC	Cl transport mod	PHOSPHO1 block	Cardio protect	Efflux pump inh
CN(C)C1=NC[C@H](Cc2ccccc2)N1CC1CCC(C(C)(C)C)CC1 (some centres not stated)	0	-	0	0	0
COC(=O)c1ccccc1N=C(SC)N(C)C	0	0	94	0	0
O=C(CSc1nnc(-c2ccccc2)o1)c1nnc(-c2ccccc2)o1	0	0	94	0	0
CCOC(=O)N1CCN(C(=O)c2ccc(-n3c(=S)[nH]c4ccccc4c3=O)cc2)CC1	0	0	0	0	0
O=C(OCc1cn([C@H]2C[C@H](c3ccc(Cl)cc3)N(Cc3cccs3)C[C@@H]2O)nn1)c1ccccc1	-	-	-	0	-
COc1ccc(OCC(=O)NCc2n[nH]c(=O)c3ccccc23)cc1	0	-	-	77.8	0
COc1ccccc1N1CCN(S(=O)(=O)CCNC(=O)C2CC2)CC1	0	-	-	0	0
O=C(NNC(=S)NC(=O)c1cccc([N+](=O)[O-])c1)c1ccc(Br)cc1	-	-	0	56	0
Oc1ccc(C2=NNC(c3ccc(O)cc3)=NN2)cc1	94	-	0	0	0
COc1cc(/C=N/NC(=O)c2ccccc2)ccc1O	0	0	0	0	0
O=C(NN1C(=O)/C(=C/C=C/c2ccco2)SC1=S)c1ccncc1	0	0	0	0	1.1
COc1cc(/C=N/Nc2nc(Nc3ccc(C)cc3)nc(-n3nc(C)cc3C)n2)cc(OC)c1OC	0	0	0	57.2	0
O=C(NNC(=O)c1cc(-c2ccccc2)n(-c2ccccc2)n1)c1cccc([N+](=O)[O-])c1	0	15	0	0	0
CC(OC(=O)CCC1CCCCC1)C(=O)Nc1ccc(S(N)(=O)=O)cc1 (configuration not stated)	0	-	-	0	0
COC(=O)Nc1nnc(-c2ccncc2)s1	0	0	62	0	0
CC(C)(C)c1ccc(OCc2cnc(Cl)s2)cc1	?	0	0	0	0
CN1C(c2ccc(F)cc2)=CS/C1=C(/C#N)c1nnc(N2CCOCC2)n1-c1ccccc1	0	0	0	0	0
Cc1ccc(S(=O)(=O)N2CCCN(C(=O)c3cc4ccccc4[nH]3)CC2)cc1	0	-	0	0	0
CCOc1ccc(NC(=O)CCNC(=O)Cn2ccc3ccccc3c2=O)cc1	0	-	0	0	0
O=C(CSc1nnc(Cc2ccccc2)o1)c1ccc2c(c1)OCO2	0	-	-	0	0
N#CCC(=O)NNC(=S)NC(=O)C(c1ccccc1)c1ccccc1	0	0	0	0	0
CCS(=O)(=O)N1CCC(C(=O)Nc2cc(C)ccc2O)CC1	0	-	0	0	0
NCC12CC3CC(C1)CC(CN)(C3)C2	0	-	0	0	0
Cc1c(C(=O)NC(=S)Nc2ccccc2N2CCCC2)cccc1[N+](=O)[O-]	0	13	0	0	0
COc1ccccc1/C=C/C=N/n1c(-c2ccccc2)n[nH]c1=S	0	0	99	0	0
SMILES	Calb FLC	Cl transport mod	PHOSPHO1 block	Cardio protect	Efflux pump inh
Cc1ccc(-c2nnc(SCc3nc4ccccc4[nH]3)n2Cc2ccco2)cc1	0	0	94	0	0
COc1cccc(/C=N/Nc2ncnc3scc(-c4ccccc4)c23)c1OC	0	-	0	60.0	0
N#CC(c1cccc(Cl)c1)c1ccc2c(C(F)(F)F)cc(C(F)(F)F)nc2n1 (configuration not stated)	0	28.9	0	0	0
CC(C)CC(=O)NC(=S)NNC(=O)c1ccc([N+](=O)[O-])cc1	0	0	0	0	0
CC(C)OC(=O)CSc1nnc(-c2ccc(C(C)(C)C)cc2)n1N	0	0	66.7	0	0
Cc1c(C(=O)N/N=C/c2ccc(O)c(Br)c2)sc(N)c1C#N	-	0	0	70	0
O=C(Nc1nnc(-c2ccc3c(c2)CCCC3)o1)C1CCCCC1	0	0	0	0	0
Oc1ccccc1O	-	-	-	66	0
Cc1ccc(C(=O)NC(=S)NNS(=O)(=O)c2ccccc2)cc1	0	0	62	0	0
CS(=O)(=O)N1CCCC(C(=O)N2CCN(c3cccc(Cl)c3)CC2)C1 (configuration not stated)	0	0	0	0	0
O=C(O)c1ccc2cccnc2c1O	0	0	0	0	0
CN(C)S(=O)(=O)Oc1cccc(C(=O)Nc2ccc(Cl)c(Cl)c2)c1	92	0	0	0	0
